Assay results reported in PubChem BioAssay.
Activity calls are given as the source filed them.

What was measured:
[1] = biological target: Albumin (Bos taurus) (UniProt P02769); test: bovine serum albumin binders on microarray, profiling panel, artefact control for SMM control protein annotation, biochemical, small-molecule microarray, Alexa647 label, 635/667 nm fluorescence (AID 1118); conditions: BSA-A647 binding, fluorescence 635 nm, higher = more signal;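 note: score merges 667 nm emission intensity and signal-to-noise per printed compound spot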
[2] = small-molecule microarray binders of probe aXIP, primary screen, biochemical, NeuroSMM set, 635/667 nm fluorescence (AID 1119); conditions: higher = more signal, called active from +8 up or from −8 down;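 note: probe is the protein aXip251-270 applied at 1 µg/mL to compound-printed slides; binding of probe to printed compounds measured as 667 nm fluorescence plus signal to noise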
[3] = small-molecule binders of probe aNOTCH3, primary screen, biochemical, small-molecule microarray, 635/667 nm fluorescence (AID 1120); conditions: higher = more signal;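 note: probe is a biotin-tagged antibody raised against NOTCH3 rather than NOTCH3 protein; score merges spot fluorescence near 667 nm with spot signal to noise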
[4] = small-molecule binders of probe aNOTCH2, primary screen, biochemical, small-molecule microarray, 635/667 nm fluorescence (AID 1121); conditions: higher = more signal;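 note: score merges feature fluorescence read at 667 nm with its signal to noise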
[5] = biological target: Carbonic anhydrase 2 (Homo sapiens) (UniProt P00918); test: CAII small-molecule binders, profiling panel, biochemical, small-molecule microarray, Alexa647-labelled CAII (AID 1122); conditions: CAII-A647 binding fluorescence, higher = more signal
[6] = COS7 lysate on small-molecule microarray, probe aHis, 635 nm (AID 1123); conditions: COS7 cell lysate, fluorescence, higher = more signal;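 note: z-score combines 667nm fluorescence intensity with signal-to-noise per printed compound spot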
[7] = compound binding in COS7 lysate, probe aLAP1, primary screen, cell lysate, small-molecule microarray (AID 1124); conditions: probe aLAP1, fluorescence, higher = more signal;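 note: lysate comes from COS7 cells expressing LAP1 and is applied at 0.3 µg/mL; score merges spot fluorescence near 667 nm with signal-to-noise over triplicate slides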
[8] = system: Sam68 (KHDRBS1); test: Sam68 small-molecule binders, primary screen, biochemical, small-molecule microarray, 635 nm fluorescence (AID 1125); conditions: small-molecule microarray binding, higher = more signal;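 note: score merges 667 nm channel intensity with signal to noise over triplicate slides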
[9] = system: Chordin-like protein 2 (CHRDL2); test: CHRDL2 small-molecule binders, primary screen, biochemical, small-molecule microarray, 635 nm fluorescence (AID 1126); conditions: small-molecule microarray binding, fluorescence 635 nm; higher = more signal;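 note: printed compound slides probed with Chrdl2 protein at 4 µg/mL for 1 h at 4 C; score merges 667 nm emission intensity with signal to noise over three replicate slides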
[10] = biological target: Concanavalin-A (Canavalia ensiformis) (UniProt P02866); test: ConA small-molecule binders, primary screen, artefact control for SMM control protein annotation, biochemical, small-molecule microarray, Alexa647 label, 635 nm (AID 1127); conditions: ConA-A647 binding fluorescence, higher = more signal;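 note: z combines 667 nm emission intensity with signal-to-noise across three replicate slides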
[11] = anti-His antibody binders, primary screen, artefact control for SMM control protein annotation, biochemical, small-molecule microarray, 635 nm fluorescence (AID 1128); conditions: anti-His Alexa647 antibody binding, higher = more signal;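 note: score merges feature fluorescence with signal-to-noise for each printed compound spot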
[12] = system: Human papillomavirus type 1a E7 protein (residues 1-88); test: HPV1a E7 small-molecule binders, primary screen, biochemical, small-molecule microarray, residues 1-88, 635 nm (AID 1129); conditions: small-molecule microarray binding, fluorescence 635 nm; higher = more signal
[13] = biological target: Focal adhesion kinase 1 (Homo sapiens) (UniProt Q05397); test: small-molecule microarray binders of FAK, primary screen, biochemical, 635/667 nm fluorescence, BSA, DTT (AID 1130); conditions: PTK2 binding, 635 nm fluorescence, higher = more signal;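 note: composite of spot emission at 667 nm and signal to noise over triplicate slides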
[14] = system: Fibrinogen (Alexa647-labelled); test: fibrinogen binders on compound microarrays, profiling panel, artefact control for SMM control-protein annotation, biochemical, small-molecule microarray, 635/667 nm fluorescence (AID 1131); conditions: fibrinogen-A647 binding fluorescence, higher = more signal;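 note: z-score merges 667 nm fluorescence with per-spot signal-to-noise over triplicate slides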
[15] = biological target: Follistatin (Homo sapiens) (UniProt P19883); test: follistatin binders on small-molecule microarrays, primary screen, biochemical, small-molecule microarray, 635/667 nm fluorescence (AID 1132); conditions: FST binding, 635 nm fluorescence, higher = more signal
[16] = biological target: Fibroblast growth factor 2 (Homo sapiens) (UniProt P09038); test: FGF2 binders on small-molecule microarrays, primary screen, biochemical, small-molecule microarray, 635/667 nm fluorescence (AID 1133); conditions: small-molecule microarray binding, FGF2, fluorescence 635/667; higher = more signal
[17] = mitochondrial membrane potential change in A549 cells, profiling panel, cell-based, JC-1 fluorescence, basal, 24 h, 100 nL (AID 1138); conditions: higher = more signal;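 note: A549 lung adenocarcinoma cells under basal conditions with no added stimulus; test concentration not given here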
[18] = system: Lefty1; test: Lefty1 binders on small-molecule microarrays, primary screen, biochemical, small-molecule microarray, 635/667 nm fluorescence (AID 1139); conditions: small-molecule microarray binding, fluorescence 635/667; higher = more signal
[19] = system: wheat germ agglutinin (Triticum aestivum), Alexa647-labelled; test: wheat germ agglutinin binders on compound microarrays, profiling panel, artefact control for SMM control-protein annotation, biochemical, small-molecule microarray, 635/667 nm fluorescence (AID 1140); conditions: WGA-A647 binding, 635 nm fluorescence, higher = more signal;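 note: score merges 667 nm feature emission with signal to noise over triplicate slides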
[20] = biological target: Luciferin 4-monooxygenase (Photinus pyralis) (UniProt P08659); test: firefly luciferase enzyme inhibitors, primary screen, biochemical, luminescence, purified enzyme, 2006 set (AID 1141); conditions: SteadyGlo luminescence, 30 min, higher = more signal, called active from +8 up or from −8 down;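 note: cell-free assay with purified firefly luciferase at 100 ng per well in PBS; test concentration not given here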
Sequence of Luciferin 4-monooxygenase (Photinus pyralis) (P08659 whole entry, looked up): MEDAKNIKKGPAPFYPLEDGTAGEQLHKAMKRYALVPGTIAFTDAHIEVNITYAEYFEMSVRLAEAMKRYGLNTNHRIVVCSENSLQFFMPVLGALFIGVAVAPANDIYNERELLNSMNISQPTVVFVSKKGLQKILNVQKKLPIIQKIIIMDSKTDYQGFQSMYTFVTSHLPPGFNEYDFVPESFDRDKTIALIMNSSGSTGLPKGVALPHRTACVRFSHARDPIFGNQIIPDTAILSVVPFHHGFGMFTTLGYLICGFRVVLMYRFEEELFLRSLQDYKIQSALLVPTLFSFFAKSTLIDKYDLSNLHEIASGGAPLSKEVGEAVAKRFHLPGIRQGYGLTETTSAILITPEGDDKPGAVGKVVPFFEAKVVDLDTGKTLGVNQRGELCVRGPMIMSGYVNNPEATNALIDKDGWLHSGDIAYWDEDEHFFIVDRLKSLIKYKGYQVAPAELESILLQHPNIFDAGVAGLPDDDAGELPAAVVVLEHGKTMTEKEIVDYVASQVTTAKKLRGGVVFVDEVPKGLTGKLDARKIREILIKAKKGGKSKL

Sequence of Concanavalin-A (Canavalia ensiformis) (P02866 whole entry, looked up): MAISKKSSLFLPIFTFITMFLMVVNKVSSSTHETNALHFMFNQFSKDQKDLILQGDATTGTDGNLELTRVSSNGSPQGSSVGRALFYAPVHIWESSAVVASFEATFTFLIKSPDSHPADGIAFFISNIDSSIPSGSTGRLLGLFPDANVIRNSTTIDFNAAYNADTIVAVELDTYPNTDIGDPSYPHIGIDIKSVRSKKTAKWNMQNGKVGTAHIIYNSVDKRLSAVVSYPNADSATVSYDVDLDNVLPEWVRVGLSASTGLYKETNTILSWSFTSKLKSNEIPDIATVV
Sequence of Albumin (Bos taurus) (P02769 whole entry, looked up): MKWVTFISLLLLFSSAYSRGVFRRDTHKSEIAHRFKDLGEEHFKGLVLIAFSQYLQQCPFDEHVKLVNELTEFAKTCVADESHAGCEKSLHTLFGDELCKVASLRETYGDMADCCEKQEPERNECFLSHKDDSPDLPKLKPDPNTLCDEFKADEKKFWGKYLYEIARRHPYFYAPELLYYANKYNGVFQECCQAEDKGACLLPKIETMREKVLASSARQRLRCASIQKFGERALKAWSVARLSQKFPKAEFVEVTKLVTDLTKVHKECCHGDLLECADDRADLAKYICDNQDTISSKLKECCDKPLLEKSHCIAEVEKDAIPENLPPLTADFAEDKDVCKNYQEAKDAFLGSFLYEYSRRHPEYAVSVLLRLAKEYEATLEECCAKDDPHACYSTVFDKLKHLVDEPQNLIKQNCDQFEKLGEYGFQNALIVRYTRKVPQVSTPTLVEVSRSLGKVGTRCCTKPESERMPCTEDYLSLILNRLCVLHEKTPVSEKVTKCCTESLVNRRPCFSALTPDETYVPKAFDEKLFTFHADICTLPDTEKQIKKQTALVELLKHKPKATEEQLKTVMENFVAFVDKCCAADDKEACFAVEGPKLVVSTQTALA
Sequence of Fibroblast growth factor 2 (Homo sapiens) (P09038 whole entry, looked up): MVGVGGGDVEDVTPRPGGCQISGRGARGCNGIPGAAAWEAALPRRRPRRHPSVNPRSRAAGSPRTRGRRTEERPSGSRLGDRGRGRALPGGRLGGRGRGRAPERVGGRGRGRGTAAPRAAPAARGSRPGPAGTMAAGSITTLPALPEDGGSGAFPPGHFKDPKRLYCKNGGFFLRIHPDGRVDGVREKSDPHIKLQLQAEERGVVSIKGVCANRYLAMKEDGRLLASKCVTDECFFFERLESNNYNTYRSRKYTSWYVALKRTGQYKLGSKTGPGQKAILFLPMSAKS
Sequence of Follistatin (Homo sapiens) (P19883 whole entry, looked up): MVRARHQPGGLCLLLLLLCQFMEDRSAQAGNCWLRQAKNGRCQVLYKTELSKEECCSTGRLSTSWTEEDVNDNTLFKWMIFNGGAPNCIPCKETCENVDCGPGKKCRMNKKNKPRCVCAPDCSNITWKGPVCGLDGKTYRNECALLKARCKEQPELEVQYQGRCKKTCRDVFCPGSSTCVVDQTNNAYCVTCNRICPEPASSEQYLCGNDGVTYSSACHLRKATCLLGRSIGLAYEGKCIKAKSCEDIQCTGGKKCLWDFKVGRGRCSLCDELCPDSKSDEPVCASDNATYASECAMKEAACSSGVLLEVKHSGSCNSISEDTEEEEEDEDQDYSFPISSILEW
Sequence of Focal adhesion kinase 1 (Homo sapiens) (Q05397 whole entry, looked up): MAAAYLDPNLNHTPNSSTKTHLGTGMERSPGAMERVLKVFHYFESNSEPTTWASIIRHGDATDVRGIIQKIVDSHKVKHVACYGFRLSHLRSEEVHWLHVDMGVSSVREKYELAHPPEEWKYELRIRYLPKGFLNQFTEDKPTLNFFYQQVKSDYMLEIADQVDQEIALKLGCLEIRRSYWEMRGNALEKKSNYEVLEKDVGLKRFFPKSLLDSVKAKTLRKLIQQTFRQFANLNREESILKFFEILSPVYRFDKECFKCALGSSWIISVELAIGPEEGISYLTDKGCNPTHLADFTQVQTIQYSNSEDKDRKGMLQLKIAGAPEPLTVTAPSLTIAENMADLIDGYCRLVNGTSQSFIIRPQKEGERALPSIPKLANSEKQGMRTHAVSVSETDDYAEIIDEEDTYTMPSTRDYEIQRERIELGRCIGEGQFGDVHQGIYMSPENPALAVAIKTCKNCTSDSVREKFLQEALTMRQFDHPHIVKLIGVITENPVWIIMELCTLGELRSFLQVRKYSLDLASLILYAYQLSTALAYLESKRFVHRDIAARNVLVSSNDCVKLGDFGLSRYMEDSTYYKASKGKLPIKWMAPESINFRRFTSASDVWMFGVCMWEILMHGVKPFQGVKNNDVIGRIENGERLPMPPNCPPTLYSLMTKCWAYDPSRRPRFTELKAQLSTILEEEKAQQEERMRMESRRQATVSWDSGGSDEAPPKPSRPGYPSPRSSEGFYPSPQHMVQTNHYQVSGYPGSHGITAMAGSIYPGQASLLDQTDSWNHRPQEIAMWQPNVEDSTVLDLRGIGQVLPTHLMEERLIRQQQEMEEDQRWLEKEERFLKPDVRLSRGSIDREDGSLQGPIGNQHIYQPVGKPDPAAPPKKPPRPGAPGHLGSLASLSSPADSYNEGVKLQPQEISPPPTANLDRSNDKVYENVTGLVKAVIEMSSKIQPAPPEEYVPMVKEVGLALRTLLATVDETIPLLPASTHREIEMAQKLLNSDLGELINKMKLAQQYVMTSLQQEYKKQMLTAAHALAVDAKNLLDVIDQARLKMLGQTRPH

SMILES	composite z-score [1]	composite Z-score [2]	composite z-score [3]	composite z-score [4]	composite z-score [5]	composite z-score [6]	composite z-score [7]	composite z-score [8]	composite z-score [9]	composite z-score [10]	composite z-score [11]	composite z-score [12]	composite z-score [13]	composite z-score [14]	composite z-score [15]	composite z-score [16]	z-score [17]	composite z-score [18]	composite z-score [19]	z-score [20]
COC(=O)c1c(CC[C@@H](CO)NC(=O)N[C@@H](C)Cn2cc(-c3ccccn3)nn2)oc(C(C)=O)c1C(=O)OC	-0.373	0.615 (inactive)	0.11	-0.0995	0.708	0.267	-0.555	0.871	0.204	0.743	1.73	-0.0012	-0.291	-0.676	1.28	0.707	-0.467	0.936	0.184	0.641 (inactive)
CCOC(=O)C[C@H]1[C@H](OC(=O)c2ccc(C(=O)c3ccccc3)cc2)[C@@H](NC(=O)C2CCCCC2)c2cc(OCCCO)ccc2N1C(=O)c1ccc2ccccc2n1	0.534	-0.482 (inactive)	-0.0647	-0.102	0.0738	1.05	-0.0375	1.31	0.24	0.955	0.497	0.835	0.0096	0.102	0.796	0.979	0.956	1.41	0.0469	0.425 (inactive)
CC(CO)N1C(=O)[C@]2(C)C3C(=O)OCCC/C=C\[C@H]3OC23C=CCN(c2ccc(Cl)cc2)C(=O)[C@@H]13 (stereo not given in full)	0.739	-0.462 (inactive)	-0.186	-0.14	0.867	-0.354	0.644	-1.61	0.217	-0.474	-0.263	-0.48	1.53	-0.316	-0.568	-0.85	0.444	-0.506	-0.335	-0.53 (inactive)
CC(C)C(O)C1C=CC2C(=O)N(c3ccccc3)C(=O)C2N1Nc1ccccc1 (stereo not given)	0.938	-0.221 (inactive)	0.228	-0.131	0.698	3.02	0.281	1.31	-0.235	0.966	0.331	1.29	0.463	1.05	0.986	-0.11	0.0126	0.63	1.14	0.172 (inactive)
O=C1[C@H]2C=C(I)[C@H](C[C@@H]2OCCOCCO)[C@@]12CO2	-0.35	-0.175 (inactive)	-0.0299	-0.173	-0.0167	-0.477	0.072	0.807	0.466	0.2	-0.0655	0.747	0.0017	0.0216	0.697	0.952	-0.43	0.858	-0.12	0.818 (inactive)
CCOC(=O)C1=C[C@@H](C(C)(C)C)N(S(=O)(=O)c2ccc(C)cc2)[C@H]1c1cccc2ccccc12	0.261	0.592 (inactive)	0.0327	-0.101	0.312	1.76	0.0493	1.05	-0.516	1.05	1.15	0.716	0.191	0.896	0.466	-0.195	2.89	0.139	0.437	0.908 (inactive)
C=CCN1C(=O)[C@]2(CCC(=O)OC(C)(C)C)N=C(c3ccc(OCCCO)cc3)O[C@@H]2c2ccccc21	-0.361	-0.014 (inactive)	0.185	-0.118	0.256	1.38	0.023	0.587	0.281	1.14	2.42	0.944	0.469	0.317	1.19	-0.132	0.859	0.467	0.27	-5.66 (inactive)
C=C(COC)/C(=C/C[C@H](OC(=O)c1ccncc1)c1ccccc1OCCO)c1cc(C(=O)OC)ccc1OC	0.601	0.614 (inactive)	0.118	-0.11	0.752	1.2	0.0479	1.27	0.0156	0.784	0.717	1.06	0.319	0.148	1.17	0.66	0.416	1.32	0.925	-0.756 (inactive)
COC(=O)[C@@]1(Cc2ccc(F)cc2)[C@H]2c3cc(C(=O)N(C)C)n(Cc4ccc(OC(F)(F)F)cc4)c3C[C@H]2CN1C(=O)c1ccccc1	0.239	-0.249 (inactive)	0.11	-0.078	0.0217	0.398	0.0642	-0.0367	-0.0356	0.296	0.348	0.626	0.0291	0.572	0.216	0.016	0.561	-0.182	0.341	1.6 (inactive)
O=C1OCCC=C[C@H]2OC34C=CCN(Cn5nnc6ccccc65)C(=O)[C@H]3N(CCCO)C(=O)[C@@H]4C12 (stereo not given in full)	-0.841	-0.0287 (inactive)	-0.353	-0.13	0.0109	-1.05	1.45	-0.674	-0.433	-1.2	-0.0275	-1.46	-0.519	-0.975	-0.676	-0.446	-0.9	-0.935	-0.0152	0.0251 (inactive)
CC1CC/C=C\[C@H]2OC34C=CCN(c5ccc(Cl)cc5)C(=O)[C@H]3N(C(C)CO)C(=O)[C@]4(C)C2C(=O)O1 (stereo not given in full)	-1.07	-0.408 (inactive)	-0.322	-0.14	0.768	-0.66	1.27	-0.297	-0.482	-0.863	-0.984	-1.5	-0.177	-0.173	-0.954	-1.06	0.798	-0.847	0.429	-1.14 (inactive)
CC[C@@H]1C=C(C(=O)O)[C@H](c2ccc(C#N)cc2)N1S(=O)(=O)c1ccc(C)cc1	0.173	0.474 (inactive)	-0.0077	-0.046	0.838	3.03	1.44	1.09	-1.52	0.91	3.35	0.845	0.941	-0.0509	-0.594	-0.105	-0.0902	-0.833	1.09	0.522 (inactive)
Cc1ccc(S[C@]2(C(=O)NC(C)C)CC(=O)N(Cc3cc(C(F)(F)F)cc(C(F)(F)F)c3)[C@@H]2c2ccc(CO)cc2)cc1	-0.0844	-0.459 (inactive)	-0.384	-0.126	0.241	0.596	0.293	-0.374	-1.19	-0.534	-0.254	-0.629	-0.734	-0.983	-1.33	-0.977	0.605	-0.67	0.0491	-0.222 (inactive)
CCOC(=O)C[C@H]1[C@H](OC(=O)c2ccccc2-c2ccccc2)[C@@H](NC(=O)c2ccc3ccccc3n2)c2cc(OCCCO)ccc2N1C(=O)Cc1ccc(OC)cc1	0.505	-0.891 (inactive)	0.033	-0.106	0.105	0.428	0.134	0.368	0.456	0.0562	-0.186	0.511	0.0434	0.47	0.248	0.268	0.397	0.577	0.509	0.43 (inactive)
COc1cc(NN2C(C(O)c3cc(OC)c(OC)c(OC)c3)C=CC3C(=O)N(C)C(=O)C32)cc(OC)c1OC (stereo not given)	1.03	0.328 (inactive)	0.499	-0.0028	0.67	2.77	0.0495	1.23	0.0976	0.894	0.661	1.07	0.368	0.169	0.67	0.0023	1.38	0.289	0.694	0.229 (inactive)
C=C[C@@H](OC)[C@H](OC(=O)Nc1ccc(OC)cc1)c1ccc(O)c(F)c1	-0.715	0.656 (inactive)	-0.0581	-0.2	0.268	1.93	0.117	0.21	0.746	-0.728	0.0143	-0.0707	0.0004	-0.808	1.2	0.659	-0.116	1.35	-0.251	-3.89 (inactive)
CCCCNC(=O)c1ccc(C#CC(C)(C)C)c(OC(C)=O)c1	0.691	0.0956 (inactive)	0.0744	-0.181	0.728	-0.0302	-0.0555	1.02	0.641	0.744	0.213	0.712	0.797	0.587	0.665	0.553	-0.895	0.777	0.64	0.856 (inactive)
C=CCNC(=O)[C@H]1[C@@H]2C(=O)O[C@@H](c3ccccc3)[C@@H](c3ccccc3)N2[C@@H](c2ccccc2OCCO)[C@]12C(=O)N(C(=O)OCCOC)c1ccc(C#CC3(O)CCCCCC3)cc12	0.604	0.359 (inactive)	0.0225	0.0018	0.309	1.79	1.05	1.29	0.174	0.815	0.977	1.18	0.325	0.579	0.785	0.226	-0.634	0.876	0.763	-1.64 (inactive)
CCCCCN1CC=CC23O[C@@H]4C=CCCOC(=O)C4[C@H]2C(=O)N(CCCCCCO)[C@@H]3C1=O (stereo not given in full)	-0.587	0.976 (inactive)	-0.252	-0.203	0.861	2.33	0.0488	0.0067	-0.856	-0.52	2.82	-0.0566	-0.0757	-1.21	-0.444	-0.439	0.608	-0.0715	-0.411	-0.086 (inactive)
CN(C)C(=O)[C@]1(Cc2ccccc2CN=[N+]=[N-])N=C(c2ccc(OCCCO)cc2)O[C@@H]1c1ccccc1	0.349	-0.4 (inactive)	0.113	-0.0896	0.402	2.06	0.454	1.3	-1.08	1.04	2.24	1.22	0.48	0.947	0.987	0.658	-0.439	0.035	1.02	0.582 (inactive)
